HIF activator: HIF pathway transcriptional activators, primary screen, cell-based, U2OS HRE-luciferase, luminescence. AID 1910, 2009. U2OS HRE-luciferase reporter; normalized: DMSO 0%, desferrioxamine 100%. 300,000 tested, 0.32% active. activation, % at 7.5 µM (by protocol);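 active = mean activation of at least 10% of the iron chelator positive control signal, with at least half of replicates also reaching 10%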
Hsp70 activator: Hsp70 transcriptional activators, primary screen, cell-based, HeLa, Hsp70 promoter luciferase, luminescence, 10 µM | 200,000 tested, 0.04% active | HeLa Hsp70 promoter luciferase reporter; scaled: vehicle 0, proteasome-inhibitor control 100% | activation, % at 10 µM;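 active = activation above the mean across all tested compounds plus 3 SD, cutoff set per campaign, cut at about 5.5% in these data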;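 also: 100% = MG132 at 30 µM as the positive control and 0% = DMSO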
GalR3 antagonist: GalR3 antagonists in HEK293 cells, primary screen, cell-based, fluorescence readout; HEK293 GalR3-CNG cAMP membrane potential fluorescence; galR3 body fused to GalR1 C-terminus; inhibition, % at 3 µM; 360,000 tested, 0.44% active; AID 651719, 2012;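 active = inhibition above the screen-wide average plus 3 SD, cut at about 13% in these data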;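 also: forskolin and galanin both at EC90 stimulate the cells; cAMP rise reported by CNG channel membrane potential dye signal; 0% = forskolin plus galanin with DMSO and 100% = forskolin alone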
Target sequence (O60755 1-299 limits assumed): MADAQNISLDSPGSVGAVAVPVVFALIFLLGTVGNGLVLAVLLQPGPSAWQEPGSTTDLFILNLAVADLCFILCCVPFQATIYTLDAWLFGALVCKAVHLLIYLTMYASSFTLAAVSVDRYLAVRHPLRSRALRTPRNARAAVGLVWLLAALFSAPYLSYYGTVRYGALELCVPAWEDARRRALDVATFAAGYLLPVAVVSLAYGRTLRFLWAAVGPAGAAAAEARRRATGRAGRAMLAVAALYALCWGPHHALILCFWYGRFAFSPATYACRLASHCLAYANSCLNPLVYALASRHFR
FXN GAA850 act: FXN promoter activators, primary screen, cell-based, luciferase luminescence, HEK293 lucGAA850; HEK293 lucGAA850 FXN promoter luciferase reporter, 24 h; percent of 10 µM SAHA response; activation, % at 6 µM; 360,000 tested, 0.56% active; AID 540364, 2011;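 active = activation above the average of all compounds screened plus 3 SD, cutoff fixed separately per campaign, cut at about 7.5% in these data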;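 also: 0% = DMSO wells and 100% = 10 µM SAHA wells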
SMARCA2 act: SMARCA2 (BRM) function activators, primary screen, cell-based, luminescence, high throughput; MG213 cells, MMTV-luciferase reporter, dexamethasone, overnight; activation, % at 9.1 µM; 370,000 tested, 1% active; in the data active = activation above about 7.8%;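 also: 0% = vehicle wells and 100% = reference activator wells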
Active calls of the source: *; x = no result shown. Compounds with a hit are over-represented: about 2.2% of the library has one in this group of screens.

SMILES | HIF activator | Hsp70 activator | GalR3 antagonist | FXN GAA850 act | SMARCA2 act
COc1ccc(NC(=O)CSc2nnc(Cn3cnc([N+](=O)[O-])n3)n2C)cc1 | 0.4 | -0.5 | -9.8 | 1.9 | 11.2*
O=C(N/N=C(\c1ccccc1)c1ccccn1)c1ccccc1Cl | 46.6* | x | -4.5 | 6.0 | -0.6
Cc1[nH]c2ccccc2c1CC(=O)Nc1ccc(Nc2cccnc2)c(-c2ccc(OC(F)(F)F)cc2)c1 | x | x | -5.8 | x | -4.3
Cc1cccc(N=C2NC(=O)/C(=C\c3cccs3)S2)c1 | 0.5 | 2.5 | -0.9 | 3.6 | 7.9*
O=C(NCC(c1ccco1)N1CCCC1)c1ccc(Cl)c(S(=O)(=O)N2CCc3ccccc32)c1 (stereo not given) | x | x | 86.7* | -3.6 | -4.5
COc1cccc(C(=O)Oc2cc3c4c(c2)C(C)=CC(C)(C)N4C(=O)C3=O)c1 | 1.9 | -0.2 | 23.9* | -0.6 | -2.9
N#Cc1cc(F)cc(OC[C@@H](O)CN2CCC(C(O)(c3ccccc3)c3ccccc3)CC2)c1 | x | x | x | x | -0.9
O=C(O)CCC(=O)OCc1c(-c2ccccc2)ncc2ccccc12 | x | x | -3.4 | -0.8 | 0.9
CC(=O)NC(c1ccc2ccccc2c1)c1ccc2cccnc2c1O (stereo not given) | 89.9* | x | -10.4 | -10.1 | -2.5
Cn1cc(Cl)c(C(=O)Nc2nc3ccccc3s2)n1 | 0.1 | -0.2 | -0.1 | -0.3 | 7.9*
COc1ccc(/C=N/Nc2ncnc3sc4c(c23)CCCC4)cc1OC | 10.5* | -0.2 | -4.3 | -1.1 | 1.0
COc1ccc(N2CCN(CCCNC(=O)Cc3ccc(C(F)(F)F)cc3)CC2)cc1 | x | x | x | x | -3.2
N#CCCCc1cn(-c2cccc(-c3noc4c3C(=O)N(CC(=O)N3CCOCC3)CC4)c2)nn1 | x | x | x | x | 0.2
O=C(CSc1nnc(-c2ccc(F)cc2)c2ccccc12)NCC1CCCO1 (stereo not given) | -0.6 | -0.1 | -5.7 | 8.8* | -3.2
Cc1cccc(NC(=S)N=Nc2c(O)n(CN3CCOCC3)c3ccccc23)c1C | -0.1 | -0.2 | 0.4 | -1.9 | 0.3
COc1ccc2nc(SCc3cccc(C)c3)nc(C)c2c1 | 1.9 | 0.0 | 3.6 | 6.5 | 8.5*
COc1cc2ccccc2cc1C(=O)NNC(=O)c1ccccc1O | 11.9* | x | -3.3 | -1.6 | -1.2
CCOc1cccc(-c2c(C(=O)N/N=C(\C)c3ccccn3)nnn2-c2nonc2N)c1 | 16.3* | x | -0.1 | -4.8 | -1.4
CC1Cc2cc(S(=O)(=O)NCCc3ccccc3)ccc2N1C(=O)C1CC1 (stereo not given) | -0.2 | x | -7.2 | 1.4 | -2.9
O=C(c1nnsc1S(=O)(=O)c1ccc(Cl)cc1)N1CCOCC1 | -2.3 | -0.1 | 21.8* | -12.9 | -13.2
C=CCN1C(=O)/C(=C2/Sc3ccccc3N2CC)SC1=S | -1.3 | x | -0.4 | -0.4 | -1.9
O=C1CCC2(CCC(c3ccccc3)CC2)N1CCO (stereo not given) | x | x | x | x | -2.8
CC(C)CC(=O)NC(c1cccs1)c1ccc2cccnc2c1O (stereo not given) | 68.4* | -0.5 | x | -5.3 | x
Cc1ccc(-c2cc(-c3nnc(SCC(=O)N4c5ccccc5Sc5ccccc54)n3N)[nH]n2)cc1 | x | x | x | x | -5.9
N/C(=N\OC(=O)COc1ccc(Br)cc1)c1cccc([N+](=O)[O-])c1 | 0.5 | x | -5.6 | 0.4 | -1.8
SMILES | HIF activator | Hsp70 activator | GalR3 antagonist | FXN GAA850 act | SMARCA2 act
Cn1c(CCNC(=O)c2ccco2)nc2cc(NC(=O)NC3CCCCC3)ccc21 | 2.1 | -0.3 | -3.8 | 2.4 | 2.2
Oc1ccc(CN2CCC(Cc3ccccc3)CC2)c2cccnc12 | 17.9* | -0.5 | -6.7 | x | 0.0
Cc1ccc2nc(-c3ccccn3)c(Nc3ccccc3C)n2c1 | 22.0* | 0.0 | -3.3 | 0.2 | -1.5
NCCN1CCN(S(=O)(=O)c2ccc3c(c2)CCN3C(=O)C2CCC2)CC1 | x | x | x | x | -2.0
Cc1cccc(C)c1NC(=O)C1C(c2ccc3c(c2)OCO3)=Nc2ccccc2N1C(=O)c1cccc(C(F)(F)F)c1 (stereo not given) | x | x | -7.4 | x | -6.8
O=C(O)c1cccc(-n2cccc2/C=C2/SC(=O)N(CC(=O)N3CCCC3)C2=O)c1 | 14.0* | x | -8.3 | 0.9 | -1.9
COc1cc(C(=O)N2CCN(CCCc3ccccc3)CC2)cc(OC)c1OC | 0.6 | x | 6.7 | 0.8 | -3.5
COc1ccc(C(=O)CSc2nncn2C)cc1 | 21.6* | 0.2 | -0.2 | 1.9 | 0.4
Cc1cccc(-c2noc(CN(C)S(=O)(=O)c3cc(Cl)ccc3Cl)n2)c1 | 167.5* | 0.0 | -8.7 | 1.0 | 1.5
CC(=O)Nc1ccc(Nc2nc(C)c([N+](=O)[O-])c(Nc3ccc(NC(C)=O)cc3)n2)cc1 | 468.7* | -0.3 | -5.3 | 0.2 | -2.1
COC(=O)[C@]12CCCCC=C1N(Cc1ccc(OC)cc1)C(=O)[C@@H]2CC(=O)N1CCCC1 | x | x | x | x | -3.6
Fc1ccc(CSc2nc3ccccc3[nH]2)cc1 | 2.1 | 0.1 | -2.3 | 2.2 | 1.3
O=[N+]([O-])c1ccc(O)c(/C=N/Nc2ccccn2)c1 | 63.2* | -0.4 | -5.3 | -3.2 | -0.1
O=C(Nc1cccc(-c2cn3ccccc3n2)c1)C1CC1 | 37.3* | -0.3 | -4.3 | 2.1 | 5.8
COc1ccc(C(=O)N2CCC[C@@H]2C(=O)N2CCC[C@@H]2C(=O)NCc2ccccc2)cc1F | x | x | -1.8 | x | -4.1
Cc1nnsc1NC(=O)OCc1ccc(C(C)(C)C)cc1 | 0.8 | -0.4 | 36.4* | -2.5 | -2.6
CC(C)(C)c1ccc(S(=O)(=O)N2CCC(c3cn4ccccc4n3)CC2)cc1 | x | x | x | x | 1.3
COC(=O)CC1C(=O)NCCN1C(=O)CSc1nnc(Nc2ccc(OC)cc2)s1 (stereo not given) | 236.2* | 0.2 | -7.0 | -0.6 | 0.9
O=C(CN1CCCc2ccccc21)N/N=C/c1c(O)ccc2ccccc12 | 16.3* | -0.2 | -2.1 | -5.5 | -3.3
CCOC(=O)c1c(S(=O)(=O)NCc2ccc(C)o2)c(C)n(C)c1C | 69.5* | x | -8.4 | -0.3 | -1.8
COc1ccc(C(=O)N/N=C(\c2ccccc2)c2ccccn2)cc1 | 49.5* | -0.3 | -3.9 | 0.3 | -3.8
CC1CCN(C2=C(NS(=O)(=O)c3ccccc3)C(=O)c3ccccc3C2=O)CC1 | 0.5 | x | -6.2 | -0.1 | 7.8*
Nn1c(SCC(=O)NC2CCCCC2)nnc1-c1n[nH]c2c1CCC2 | x | x | x | x | -3.4
Cc1ccc(C)c(S(=O)(=O)N2CCN(Cc3ccc(O)c4ncccc34)CC2)c1 | 28.9* | -0.5 | 0.4 | -2.4 | -3.1
CC(C)(C)OC(=O)N1CCC[C@@H]1C(=O)N1CCC[C@@H]1C(=O)NCc1ccccc1 | x | x | -6.5 | x | -3.1
CCOC(=O)c1ccc(NC(=O)Cn2ncc(Cl)c(Cl)c2=O)cc1 | -1.0 | 5.8* | -0.9 | -12.8 | -10.7
CCN(CC)c1ccc(C(NC(=O)C(C)C)c2ccc3cccnc3c2O)cc1 (stereo not given) | x | x | -4.0 | -9.2 | -3.3
COc1ccc(C(NC(C)=O)c2ccc3cccnc3c2O)c(OC)c1 (stereo not given) | 64.6* | x | x | -6.8 | x
NCCNC(=O)Cc1cccc(NC(=O)Cc2ccc(Nc3ncnc4c3ncn4[C@@H]3O[C@H](CO)[C@@H](O)[C@H]3O)cc2)c1 | 0.1 | x | x | 10.2* | -1.8
CNc1cncc(-c2ccc(O)cc2)n1 | x | x | -8.2 | 2.4 | -0.6

Screening data: PubChem, several laboratories
